AC50 and activity, negative = inhibition data for 66 compounds are collected here from PubChem BioAssay AID1851 (National Center for Advancing Translational Sciences (NCATS), 2009).

The structures appear in SMILES notation. In all, about 16,000 compounds went through this assay and about 2,600 (16%) were called active. Roughly 20% stayed inconclusive and do not appear here. Not all results are given here. Values without a mark were called inactive. The call rests on the fitted dose curve; in most records, active means well fitted curve in the direction sought with a large enough effect; inconclusive means small, poorly fitted or top-dose-only effect, or effect the other way; inactive means no such curve, though single readings can be large or run the other way.
On the % scale 0 is the no-effect control and ±100 the full control effect.

Chain of Cytochrome P450 2D6 (Homo sapiens) (P10635 whole entry, looked up): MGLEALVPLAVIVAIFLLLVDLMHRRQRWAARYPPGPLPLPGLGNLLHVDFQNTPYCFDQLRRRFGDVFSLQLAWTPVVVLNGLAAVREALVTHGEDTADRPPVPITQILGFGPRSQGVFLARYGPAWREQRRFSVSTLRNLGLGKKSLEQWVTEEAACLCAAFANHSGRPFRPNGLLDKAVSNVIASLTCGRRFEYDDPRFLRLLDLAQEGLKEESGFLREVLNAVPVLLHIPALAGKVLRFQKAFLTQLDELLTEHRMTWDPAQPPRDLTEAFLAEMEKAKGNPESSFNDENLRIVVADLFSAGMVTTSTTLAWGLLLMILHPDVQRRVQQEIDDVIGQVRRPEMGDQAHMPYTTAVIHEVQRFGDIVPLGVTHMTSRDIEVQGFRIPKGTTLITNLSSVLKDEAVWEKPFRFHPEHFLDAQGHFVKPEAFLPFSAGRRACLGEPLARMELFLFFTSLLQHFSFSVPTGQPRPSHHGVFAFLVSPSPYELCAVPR

This test has as its target Cytochrome P450 2D6 (Homo sapiens) (UniProt P10635). In words: Cytochrome panel assay with activity outcomes. To be noted: recombinant CYP, pro-luciferin dealkylation, luminescence, p450-cyp2d6; series mostly up to 57.1 µM.
The AC50 is the concentration at which the activity in the assay is half-maximal. For the compound `O=C1OCCC1Sc1nnc(-c2ccc(O)cc2)o1` (stereo unspecified), the AC50 entry was “inactive”.

Regarding `Nc1nc2c(nc(Br)n2[C@@H]2O[C@H]3COP(=O)(O)O[C@@H]3[C@H]2O)c(=O)[nH]1`, the AC50 result is “inactive”.

Regarding `Cc1ccc(Nc2nc(-c3c(C)nc4ncccn34)cs2)cc1`, the AC50 is 12.6 µM (active).

Turning to `Cc1nc2ccc(S(=O)(=O)NC(CC(C)C)C(=O)O)cc2s1` (stereo unspecified), the AC50 result is “inactive”.

`Cc1[nH]n2c(=O)c(C#N)c(-c3ccccc3)nc2c1-c1ccccc1`: the AC50 result was “inactive”.

Consider `Nc1ccc(S(=O)(=O)Nc2cnc3ccccc3n2)cc1`, for which the AC50 entry is “inactive”.

Take `O=C(Nc1nnc(C2CC2)s1)c1ccc(S(=O)(=O)c2ccccc2)cc1`: the AC50 result was “inactive”.

As to `CC(=O)[C@H]([C@@H](c1ccccc1)N1CCOCC1)N1CCOCC1`, the activity, negative = inhibition was -3.05% [at 11.4 µM].

`Cc1nc2ncnn2c(C)c1CCC(=O)NCc1ccccc1`: the AC50 result is “inactive”.

`COc1ccc(/C(C)=N/NC(=O)c2ccc(N(C)C)cc2)cc1`: the AC50 entry was “inactive”.

Regarding `Cc1c(N(C)CS(=O)(=O)O)c(=O)n(-c2ccccc2)n1C`, the AC50 result is “inactive”.

In the case of `CCc1cccc(NC(=O)CN(C)S(=O)(=O)c2cnc[nH]2)c1`, the AC50 result is “inactive”.

As for `COc1ccc(C(C(=O)NC2CCCCC2)N(C(=O)c2sc(C)nc2C)c2ccc(OC)cc2)cc1` (stereo unspecified), the AC50 entry was “inactive”.

With `COC(=O)Cc1cc(=O)n2[nH]c(C)c(-c3ccccc3)c2n1`, the AC50 entry is “inactive”.

With `CN1CCN(C2CC(=O)N(Cc3ccc(N4CCCC4=O)cc3)C2=O)CC1` (stereo unspecified), the AC50 entry is “inactive”.

Take `COc1cccc(Cn2c(=O)c(-c3ccc(Cl)cc3)nc3cnc(N4CCN(C)CC4)nc32)c1`: the AC50 entry is “inactive”.

As for `COCCn1c(=O)c(-c2cn(C)c3ccccc23)nc2cnc(Oc3cccc(Cl)c3)nc21`, the AC50 entry was “inactive”.

`c1ccc2c(Nc3ccncc3)nc(-c3ccc4c(c3)OCO4)nc2c1`: the half-maximal activity concentration (AC50) is 20 µM (active).

On to `CCOc1cccc2cc(C(N)=O)c(=NCc3ccccc3)oc12`, for which the AC50 entry was “inactive”.

Consider `CCOC(=O)c1cc(NC(=O)c2ccc(OC)cc2)c(=O)oc1-c1ccccc1`, for which the AC50 entry is “inactive”.

Regarding `Cc1ccccc1C1C(C#N)=C2N=C(N)c3c(sc4c3CCCCC4)N2C2=C1C(=O)CC(C)(C)C2` (stereo unspecified), the AC50 entry is “inactive”.

As to `COc1ccc(-n2c(=O)c(-c3cc(F)cc(F)c3)nc3cncnc32)cc1`, the AC50 result is “inactive”.

For `Cn1cc(-c2nc3cnc(Oc4ccccc4)nc3n(C3CC3)c2=O)c2ccccc21`, the AC50 result is “inactive”.

As for `O=C(Nc1ccc(S(=O)(=O)N2CCOCC2)cc1)c1ccc(CN2CCc3ccccc3C2)cc1`, the AC50 was 0.178 µM (active).

With `Cc1ccc(S(=O)(=O)O[C@H]2C[C@@H](C(C)(C)C)CC[C@@H]2c2ccccc2)cc1`, the activity, negative = inhibition was -9.43% [at 11.4 µM].

Regarding `COc1ccc(-n2c(=O)c(-c3cccs3)nc3cncnc32)cc1`, the AC50 entry is “inactive”.

Regarding `CN1CCN(c2nc(-c3ccccc3)cc(C(F)(F)F)n2)CC1`, the AC50 is 17.8 µM (active).

With `CC(C)c1ccc(OCc2ccc(C(=O)N3CCN(c4ccccn4)CC3)cc2)cc1`, the AC50 result was “inactive”.

Consider `COCC(=O)N1CCC[C@@]2(CCN(Cc3ccccc3OC)C2)C1`, for which the AC50 was 6.31 µM (active).

As for `CC(=O)Nc1ccc(N2C(=O)CC(c3ccccc3)CC2=O)cc1`, the AC50 entry was “inactive”.

With `CN(C)c1ncnc2ccc(-c3ccoc3)cc12`, the AC50 was 10 µM (active).

On to `Cc1noc(C)c1C(=O)N1CCC[C@@]2(CCN(Cc3nccs3)C2)C1`, for which the AC50 result is “inactive”.

Take `Oc1c(Br)cc(Br)cc1CN(Cc1cc(Br)cc(Br)c1O)C1CCCCC1`: the AC50 is 0.251 µM (active).

In the case of `CCCn1c(/C=C/c2ccccc2)nc2ccccc21`, the AC50 is 8.91 µM (active).

In the case of `COC(=O)[C@@]1(Cc2ccc(OC)cc2)[C@@H]2[C@@H](CC(=O)[C@H]2CC(=O)C(=O)N(C)C)CN1C(=O)c1ccccc1`, the AC50 result was “inactive”.

With `O=C(Cn1ccc2ccccc2c1=O)N1CCN(c2cccc(Cl)c2)CC1`, the AC50 result is “inactive”.

Take `CC(C)=NOCc1cccc(-c2cc(-c3ccccc3)no2)c1`: the activity, negative = inhibition was -6.68% [at 11.4 µM].

With `CCC(C)n1c(NC(=O)c2ccccc2)c(C#N)c2nc3ccccc3nc21` (stereo unspecified), the AC50 result is “inactive”.

Turning to `Cc1ccc(OC(=O)c2oc3ccc(F)cc3c2C)c(C)c1`, the AC50 entry was “inactive”.

`O=C(O)c1cccnc1C(=O)O`: the AC50 entry was “inactive”.

For the compound `O=C(NN1C(=O)c2ccccc2C1=O)C1CCCCC1`, the AC50 entry was “inactive”.

`CCOc1ccc(NC(=O)c2ccc(OC)cc2)cc1`: the AC50 result is “inactive”.

As for `O=C(c1ccncc1)N1CCC2(CC1)CN(C(c1ccccc1)c1ccccc1)C2`, the AC50 was 0.0251 µM (active).

Turning to `Cc1ccccc1Cn1nc(C)c(NC(=O)c2sc3ccccc3c2Cl)c1C`, the AC50 entry is “inactive”.

In the case of `O=C(c1cc(O)c(O)c([N+](=O)[O-])c1)c1ccccc1F`, the AC50 result is “inactive”.

For the compound `O=c1ccc2cc(O)c(O)cc2o1`, the AC50 entry is “inactive”.

Consider `O=C(/C=C/c1ccc(Cl)cc1)NCCN1CCOCC1`, for which the AC50 entry was “inactive”.

As to `CSc1nc2c(c(=O)[nH]1)C(c1ccncc1)C(C(=O)OC(C)C)=C(C)N2` (stereo unspecified), the AC50 result is “inactive”.

In the case of `O=C1CCCN1CC(CN1CCOCC1)Sc1nnnn1-c1ccccc1` (stereo unspecified), the AC50 result is “inactive”.

Regarding `O=C(c1ccco1)N1CCC2(CCCN(c3ccccc3)C2)CC1`, the AC50 entry is “inactive”.

For `CC(=O)[C@@H]1CC[C@@H]2[C@@H]3C[C@H](C)C4=CC(=O)CC[C@@]4(C)[C@H]3[C@H](O)C[C@]21C`, the AC50 entry is “inactive”.

For the compound `Cc1ccc(S(=O)(=O)/C=C\C#N)cc1`, the AC50 is 0.0158 µM (active).

Turning to `CCOc1ccccc1/C=C(\C#N)C(N)=O`, the activity, negative = inhibition was 1.77% [at 11.4 µM].

On to `CCOc1ccc(N2C(=O)C3C4C=CC(CC4)C3C2=O)c([N+](=O)[O-])c1` (stereo unspecified), for which the AC50 was 11.2 µM (active).

As to `CN1C(=O)CC[C@@H]1c1cccnc1`, the AC50 entry is “inactive”.

Turning to `Sc1ccc2ccccc2c1CNCc1ccccc1`, the AC50 was 1.26 µM (active).

For the compound `COc1ccc(/C(C#N)=C/c2c(-c3ccc(Cl)cc3)nc3c(C)cccn23)cc1`, the AC50 entry was “inactive”.

In the case of `NC(=O)[C@H]1CC2(CC(c3cccc(NC(=O)c4ccccc4)c3)=NO2)CN1C(=O)[C@H]1CCC(=O)N1` (stereo partly specified), the AC50 result is “inactive”.

Consider `CC1=C(C(=O)Nc2cccnc2)C(c2cccnc2)n2nc(-c3cccs3)nc2N1` (stereo unspecified), for which the AC50 result is “inactive”.

In the case of `Cc1nc(C(=O)Nc2ccc(Cl)cc2Cl)nn1-c1cc(OC(C)C)c(Cl)cc1Cl`, the AC50 entry is “inactive”.

Take `CCOCC(=O)Nc1cc(C(=O)Nc2ccccc2)ccc1Cl`: the AC50 entry is “inactive”.

Take `COC(=O)C/C=C\[C@@H](C)[C@@H](CO)NS(=O)(=O)c1ccc(C)cc1`: the activity, negative = inhibition was -2.05% [at 11.4 µM].

Turning to `Cn1cc(-c2nc3cnc(N4CCNCC4)nc3n(C)c2=O)c2ccccc21`, the AC50 entry is “inactive”.

Take `COc1ccccc1N1CCN(CCN2C(=O)CC3(CCCC3)CC2=O)CC1`: the AC50 entry was “inactive”.

Consider `C=CCOc1ccc(CNC(C)(C)CO)cc1OC`, for which the AC50 was 1.41 µM (active).

Take `Cc1cccc(N(NC(=O)C(C)(C)O)C(=O)c2ccccc2)c1`: the AC50 result is “inactive”.
